Measured values: the supplement of paper PMC3334620
Over roughly 33,000 sequences, “E-score (-0.5 to 0.5)” has its median near -0.016; the highest 2% begin near 0.31. The sample holds the highest values, similar sequences and a random draw of the others, so the mix is not that of the screen.

What follows are sequences tested against Cst6 (UniProt P40535) (assay: PBM E-score (8-mer binding enrichment) (E-score (-0.5 to 0.5)); higher = stronger / more preferred TF binding). Settings: protein concentration: 200 nM; construct: GST-DNA-binding domain.
UniProt P40535, sequence (P40535 whole entry, the tested form may be a part): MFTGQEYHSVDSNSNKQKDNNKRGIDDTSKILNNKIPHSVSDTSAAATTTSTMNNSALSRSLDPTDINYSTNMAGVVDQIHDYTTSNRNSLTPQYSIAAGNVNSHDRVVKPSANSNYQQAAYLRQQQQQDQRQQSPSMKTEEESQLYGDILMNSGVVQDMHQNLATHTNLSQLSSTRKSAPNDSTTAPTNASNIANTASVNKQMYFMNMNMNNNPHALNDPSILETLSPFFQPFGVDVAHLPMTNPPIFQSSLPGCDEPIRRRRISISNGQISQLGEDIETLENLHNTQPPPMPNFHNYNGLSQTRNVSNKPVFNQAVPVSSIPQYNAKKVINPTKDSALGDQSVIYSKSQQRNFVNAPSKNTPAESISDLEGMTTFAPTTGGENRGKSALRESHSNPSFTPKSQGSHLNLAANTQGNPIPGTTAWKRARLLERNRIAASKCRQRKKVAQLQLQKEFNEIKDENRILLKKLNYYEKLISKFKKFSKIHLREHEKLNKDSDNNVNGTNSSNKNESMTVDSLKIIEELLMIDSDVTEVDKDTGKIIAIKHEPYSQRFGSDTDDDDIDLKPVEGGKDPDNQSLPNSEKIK
Protocol: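 Universal 'all 10-mer' protein binding microarrays (Agilent AMADID 015681) probed with GST-tagged S. cerevisiae TFs (full-length or DBD) made by in vitro transcription/translation (PURExpress), about 100-200 nM. Bound TF was detected with fluorescent anti-GST. Each ungapped 8-mer (which stands for itself and its reverse complement) is scored by the PBM enrichment score (E-score), a modified Wilcoxon-Mann-Whitney statistic from -0.5 to +0.5, computed with the Universal PBM Analysis Suite. Scale: above 0.35 generally sequence-specific binding.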

Row | Sequence | PBM E-score
1 | AAGTAAAA | 0.148
2 | AGTCATAG | 0.0637
3 | AGGGGATG | -0.161
4 | GAATATAA | 0.111
5 | CCGTCGGA | -0.114
6 | CGTCATTA | 0.477
7 | ACGAACAC | 0.138
8 | CGATGAGA | -0.048
9 | GACCAAAC | 0.0333
10 | GCAGCAGC | -0.133
11 | AGAAAACG | 0.168
12 | AGGTAAGG | -0.132
13 | CGACATCA | 0.411
14 | AAAATGAT | 0.298
15 | GGGTCACC | -0.153
16 | GATGATGA | 0.319
17 | AACGTAAA | 0.274
18 | GTCGTCAC | 0.425
19 | CGTGACTC | -0.1
20 | CCCGTCAG | -0.282
21 | CGTAATTA | 0.362
22 | CGGTGACC | 0.115
23 | CCATCATA | 0.122
24 | CGTAATGC | 0.365

Row | Sequence | PBM E-score
25 | AATCGTCC | -0.00977
26 | CACATCAC | 0.217
27 | GCGGCACC | 0.311
28 | TCGTATAA | 0.145
29 | CATGCAAA | 0.142
30 | AAGAGGAC | -0.249
31 | GGGGTAAA | 0.0414
32 | TCGTCAAA | 0.195
33 | CCTCACCC | 0.0853
34 | TATTAATA | 0.0736
35 | ATGTCAAG | 0.235
36 | CTGAGGTA | 0.0121
37 | AATAATTG | 0.121
38 | CAAGAACA | 0.053
39 | AATGCGGC | 0.266
40 | TATATTAA | 0.336
41 | AAGTAAGC | 0.0657
42 | CCTCAGAA | -0.0484
43 | ATGGTGAG | 0.0691
44 | CCGGGTTA | -0.281
45 | CCGTAAGC | -0.0303
46 | ACTATCCG | 0.0433
47 | CCGTCGAA | 0.0203
48 | CTAGTGCC | -0.125

Row | Sequence | PBM E-score
49 | AAATGATT | 0.294
50 | AATGAAAT | 0.37
51 | GACTTAAC | -0.167
52 | CCGTCATC | 0.385
53 | ACTCCGCG | -0.0486
54 | CTCATAGA | 0.0631
55 | ACAATGGG | 0.0198
56 | GCTGGCAA | -0.106
57 | AAGGACGT | 0.0462
58 | TAAAGTCA | 0.0375
59 | CGTCAATA | 0.349
60 | GTACGCAA | 0.0898
61 | ACGCAATA | 0.349
62 | GTTGCCCA | -0.135
63 | AGAAGTCT | -0.118
64 | AACGTCAG | 0.371
65 | TAATATGA | 0.305
66 | ATGCCTCA | 0.11
67 | CGCCCACC | -0.0447
68 | ATGTCGTG | 0.0262
69 | GAGCACCA | -0.219
70 | CATTATCA | 0.137
71 | CCGAGTTC | -0.063
72 | AATGATCT | 0.215

Row | Sequence | PBM E-score
73 | AACTTCCA | -0.178
74 | GGACCTAA | -0.105
75 | AATCCACC | -0.121
76 | CGGATGTA | -0.0158
77 | AATGACAT | 0.422
78 | AGTCCCTG | -0.223
79 | AGCTACTC | -0.274
80 | CGAGCCTA | 0.011
81 | AAATATAA | 0.233
82 | ATGTGTCA | 0.286
83 | GCCAAAAC | 0.00644
84 | TCCCTCGA | -0.205
85 | AACGCACG | 0.179
86 | CGGCGCCA | 0.161
87 | ATAAAAAA | 0.234
88 | CTCATCCA | 0.0578
89 | ACATCACA | 0.328
90 | CTCTATTA | 0.0287
91 | CCGTATGA | 0.226
92 | CGCCAGCC | -0.193
93 | ATTAAGAC | -0.0411
94 | ACGAGGAT | -0.0239
